Assay outcomes (PubChem)
In the library only some 6.7% were active in any assay of this set; here they are far more common.
T cruzi growth: T. cruzi intracellular proliferation inhibitors, primary screen, cell-based, beta-gal Tulahuen parasites, NIH3T3 host, luminescence; inhibition, % at 8.34 µM; T. cruzi beta-gal in NIH3T3, GalScreen luminescence, 90 h; AID 624255, 2012; hit rate 5.9% among 77,000;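 active = mean inhibition above about 93%, with at least 55% of replicates each passing it, limit read from the data, passing the limit was not always enough; inconclusive = only one of those two conditions holds; inactive = neither condition holds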
C diff growth: C. difficile growth inhibitors, primary screen, HTS; Clostridium difficile clinical isolate growth, OD600, 24 h; stronger effect = lower value; growth activity, negative = inhibition, % at 16 µg/mL (by protocol); hit rate 0.25% among 86,000;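 active = mean growth activity at or below -80% and every replicate also at or below -80%; inconclusive = mean at or below -80% but some replicate above -80%; inactive = mean growth activity above -80%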
Pf Dd2 growth: P. falciparum Dd2 growth inhibitors, primary screen, SYBR Green fluorescence, single dose replicates; 72 h; stronger effect = lower value; activity change, % at 10 µM; hit rate 2.3% among 94,000; in the data active = activity change below about -80%; inconclusive = no clear call, values can overlap the other calls
Large screens that a line does not name were inactive; ! = not confirmed by another sample.

CCCC(=O)N1CCC2(CC1)CN(S(=O)(=O)c1ccc(C)cc1)[C@@H](CO)c1[nH]c3cc(OC)ccc3c12	Pf Dd2 growth -92 (no result: T cruzi growth)
Cc1ccccc1-c1ccc([C@H]2[C@@H](CO)N3CCCCN(C(=O)Nc4cccc(F)c4)C[C@H]23)cc1	C diff growth -98
COc1ccc2c3c(n(C)c2c1)[C@H](CO)N(CC1CC1)CC31CN(C(=O)c2ccc3c(c2)OCO3)C1	Pf Dd2 growth -89.3 (no result: T cruzi growth)
O=S(=O)(c1ccc2ccccc2c1)N1CCN(Cc2ccc(OCCO)cc2)CC1	none (no result: T cruzi growth, Pf Dd2 growth)
CN1[C@@H]2c3ccc(-c4cccc(F)c4)c(=O)n3C[C@@H]2[C@@H](CO)[C@@H]1C(=O)NCc1ccccn1	none (no result: Pf Dd2 growth)
C[C@@H]1CN([C@@H](C)CO)C(=O)c2c(c3ccccc3n2C)-c2ccccc2CO[C@@H]1CN(C)S(=O)(=O)c1cccc(F)c1	none
O=C(NCC1CC1)[C@@H]1[C@@H](CO)[C@@H]2Cn3c(ccc(C4=CCCC4)c3=O)[C@@H]2N1Cc1ccccc1F	none (no result: Pf Dd2 growth)
CN1c2ccc(-c3ccccc3)cc2[C@H]2[C@H](CCN2C(=O)c2ccccc2)[C@H]1CO	none
CN(C)C(=O)c1ccc(-c2ccc3c(c2)[C@@H]2[C@@H](CCN2C(=O)c2ccccn2)[C@@H](CO)N3C)cc1	none
O=C([C@H]1[C@H](CO)[C@H]2Cn3c(cccc3=O)[C@@H]1N2C(=O)CC1CC1)N1CCCCC1	none (no result: Pf Dd2 growth)
COc1cccc(CN2C[C@@H]3N[C@H](C2)C3c2ccc(-c3ccccc3OC)cc2)c1 (stereo partly specified)	C diff growth -97! (no result: T cruzi growth)
COc1ccccc1NC(=O)N[C@H]1CC[C@H](CCNS(=O)(=O)c2ccc(C)cc2)O[C@@H]1CO	none (no result: T cruzi growth)
COc1ccc(C#Cc2ccc([C@@H]3[C@@H](CO)N4CCCCN(Cc5ccccc5F)C[C@@H]34)cc2)cc1	none
C[C@H]1CN([C@@H](C)CO)C(=O)c2cc(-c3ccccc3)cnc2O[C@@H]1CN(C)Cc1cccnc1	none
COc1cccc(NC(=O)N(C)C[C@@H]2Oc3cc(C#CC4(O)CCCC4)ccc3S(=O)(=O)N([C@H](C)CO)C[C@@H]2C)c1	none (no result: T cruzi growth)
C[C@@H]1CN([C@@H](C)CO)S(=O)(=O)c2ccc(C#CCN(C)C)cc2O[C@@H]1CN(C)Cc1ccc(F)cc1	none
COC(=O)[C@@H]1[C@@H](CO)[C@@H]2Cn3c(ccc(C4=CCCCC4)c3=O)[C@@H]2N1Cc1cccnc1	none (no result: T cruzi growth)
C/C=C/c1ccc([C@@H]2[C@@H](CO)N(C(C)=O)[C@H]2CNC(=O)CC2CC2)cc1	none
Cc1ccc(S(=O)(=O)N[C@@H]2C=C[C@H](CC(=O)N3CCc4ccccc4C3)O[C@@H]2CO)cc1	none
C[C@H](CO)N1C[C@H](C)[C@H](CN(C)S(=O)(=O)c2ccccc2)Oc2ccc(N(C)C)cc2CC1=O	none
COc1cccc(S(=O)(=O)N(C)C[C@H]2Oc3ncc(C#CCN(C)C)cc3C(=O)N([C@H](C)CO)C[C@H]2C)c1	none
C[C@@H]1CCCCO[C@H](CN(C)S(=O)(=O)c2cn(C)cn2)[C@@H](C)CN([C@@H](C)CO)C(=O)c2cc(NC(=O)Nc3ccc(C(F)(F)F)cc3)ccc2O1	none
CO[C@@H]1CN(C)C(=O)c2ccc(NC(=O)Nc3ccccc3F)cc2OC[C@@H](C)N(CCC(F)(F)F)C[C@H]1C	Pf Dd2 growth -85
C/C=C/c1ccc([C@H]2[C@@H](CO)N(CC3CCCCC3)[C@@H]2CNC(C)C)cc1	Pf Dd2 growth -94 (no result: T cruzi growth)
O=C(NCC1CC1)[C@@H]1[C@@H](CO)[C@@H]2Cn3c(ccc(-c4cccnc4)c3=O)[C@@H]2N1Cc1cocn1	none
C[C@H](CO)N1C[C@H](C)[C@H](CN(C)CC2CC2)Oc2ccc(NC(=O)CCCCCC(=O)Nc3ccccc3N)cc2CC1=O	none
COc1cccc(NC(=O)N(C)C[C@@H]2Oc3cc(C#Cc4ccncc4)ccc3S(=O)(=O)N([C@@H](C)CO)C[C@@H]2C)c1	none
CNC[C@@H]1Oc2ccc(N)cc2C(=O)N([C@H](C)CO)C[C@H]1C	none
C[C@H](CO)N1C[C@H](C)[C@H](CN(C)Cc2ccc(C(=O)Nc3ccccc3N)cc2)Oc2c(NC(=O)c3cnccn3)cccc2C1=O	Pf Dd2 growth -86.0 (no result: T cruzi growth)
CCC(=O)N1CCC2(CC1)CN(S(=O)(=O)c1ccccc1)[C@H](CO)c1[nH]c3cc(OC)ccc3c12	Pf Dd2 growth -86 (no result: T cruzi growth)
COc1cccc(S(=O)(=O)N[C@H]2C=C[C@H](CC(=O)NCc3ccccc3)O[C@@H]2CO)c1	none
Cc1cccc(S(=O)(=O)N(C)C[C@@H]2OCc3ccccc3-c3c(n(C)c4ccccc34)C(=O)N([C@@H](C)CO)C[C@H]2C)c1	Pf Dd2 growth -81.5 (no result: C diff growth)
COc1ccc2c3c([nH]c2c1)[C@@H](CO)N(C(=O)Cc1ccccc1)CC31CCN(C(=O)Cc2ccccc2)CC1	Pf Dd2 growth -87 (no result: T cruzi growth)
C[C@H]1CN([C@@H](C)CO)S(=O)(=O)c2ccc(Br)cc2O[C@H]1CN(C)Cc1cccnc1	none (no result: T cruzi growth)
COc1cccc(-c2cnc3c(c2)C(=O)N([C@@H](C)CO)C[C@@H](C)[C@@H](CN(C)C(C)=O)O3)c1	none
C[C@H](CO)N1C[C@H](C)[C@H](CN(C)Cc2ccc(C(=O)Nc3ccccc3N)cc2)Oc2c(NC(=O)c3ccc(-c4nccs4)cc3)cccc2C1=O	Pf Dd2 growth -90.0
COc1ccc2c3c(n(C)c2c1)[C@@H](CO)N(Cc1ccc2c(c1)OCO2)CC31CN(C(=O)c2ccc3c(c2)OCO3)C1	Pf Dd2 growth -85.0 (no result: T cruzi growth)
C[C@H](CO)N1C[C@H](C)[C@H](CN(C)Cc2ccc(C(=O)Nc3ccccc3N)cc2)Oc2c(NC(=O)C3CCOCC3)cccc2C1=O	none
CCCc1cn([C@H]2C[C@@H]3O[C@@H](CO)CC[C@@H]3O[C@@H]2CCc2ccc(-c3cccc(OC)c3)cc2)nn1	none (no result: T cruzi growth)
CO[C@@H]1CN(C)C(=O)c2ccc(NC(=O)NC(C)C)cc2OC[C@@H](C)N(Cc2ccccc2)C[C@H]1C	Pf Dd2 growth -85 (no result: T cruzi growth)
CO[C@H]1CN(C)C(=O)c2ccc(NC(=O)c3nc4ccccc4s3)cc2OC[C@@H](C)N(Cc2cncnc2)C[C@@H]1C	none (no result: T cruzi growth, C diff growth)
CCC(=O)N1C[C@H]2[C@@H](c3ccccc31)[C@@H](CO)N2C(=O)Nc1ccccc1	none
Cn1cnc(S(=O)(=O)N2CCCCN3[C@H](C2)[C@H](c2ccc(-c4ccc(F)cc4)cc2)[C@@H]3CO)c1	none
C[C@H]1CN([C@@H](C)CO)S(=O)(=O)c2ccc(/C=C/c3ccccc3)cc2O[C@H]1CN(C)Cc1cccnc1	Pf Dd2 growth -82 (no result: T cruzi growth)
CCCNC(=O)Nc1ccc2c(c1)OC[C@@H](C)N(Cc1ccccc1)C[C@@H](C)[C@H](OC)CN(C)C2=O	Pf Dd2 growth -87
Cc1noc(C)c1S(=O)(=O)N(C)C[C@@H]1OCCCC[C@H](C)Oc2ccc(NC(=O)NC(C)C)cc2C(=O)N([C@H](C)CO)C[C@H]1C	none
CCCNC(=O)Nc1ccc2c(c1)C(=O)N(C)C[C@@H](OC)[C@H](C)CN(C(=O)C1CCOCC1)[C@@H](C)CO2	Pf Dd2 growth -87 (no result: C diff growth)
COc1ccccc1-c1ccc([C@@H]2[C@@H](CO)N3CCCCN(C(=O)NC4CCCC4)C[C@@H]23)cc1	none
COc1ccc(S(=O)(=O)N(C)C[C@@H]2Oc3c(NC(=O)C4CCOCC4)cccc3C(=O)N([C@H](C)CO)C[C@H]2C)cc1	none (no result: C diff growth)
